From PubChem
Only some compounds are listed: those with a hit (about 9.4% of all), similar ones and a draw of the others.
NPC1 promoter act: NPC1 promoter activation; AID 485313; Potency, µM (doses to about 9.22 µM), for the others: at the highest dose activation, usual class: activators; 320,000 compounds, 2.4% hits; Huh7 NPC1 promoter luciferase reporter, 24 h; also: % of control where 0% means no effect; nearly all actives have a fitted effect of over 60% in size
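Compounds in DMSO were transferred onto Huh7 NPC1-luciferase reporter cells pre-incubated 2 h; after 24 h at 37 °C, Amplite reagent was dispensed and luminescence recorded 10 min later.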
Rab9 promoter act: activates the Rab9 promoter; Huh7 Rab9 promoter-luciferase reporter, luminescence, 24 h; Potency, µM (titrated, usually from 9.22 µM), inactives show top-dose activation, negative = inhibition, most hits filed as activators; 320,000 compounds, 2.8% hits; also: % of control where 0% means no effect; nearly all actives have a fitted effect of over 60% in size
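Promoter activation is measured as luciferase luminescence in Huh7 cells stably transfected with a Rab9 promoter–luciferase construct, following 24 h compound exposure at 37 °C and 10 min reagent incubation at ambient temperature.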
FLuc modulator: counter-screen for miR-21 project: firefly luciferase inhibitors or activators. P08659. purified FLuc, Km substrates, luminescence inhibition. Potency, µM (titrated, usually from 57.5 µM), for the others: top-dose activity change, negative = inhibition, usual class: inhibitors. 360,000 compounds, 6.9% hits;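 also: plate controls were vehicle for no effect and reference inhibitor for full effect; nearly all actives have a fitted effect of over 55% in size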
Target sequence (P08659 whole entry, looked up): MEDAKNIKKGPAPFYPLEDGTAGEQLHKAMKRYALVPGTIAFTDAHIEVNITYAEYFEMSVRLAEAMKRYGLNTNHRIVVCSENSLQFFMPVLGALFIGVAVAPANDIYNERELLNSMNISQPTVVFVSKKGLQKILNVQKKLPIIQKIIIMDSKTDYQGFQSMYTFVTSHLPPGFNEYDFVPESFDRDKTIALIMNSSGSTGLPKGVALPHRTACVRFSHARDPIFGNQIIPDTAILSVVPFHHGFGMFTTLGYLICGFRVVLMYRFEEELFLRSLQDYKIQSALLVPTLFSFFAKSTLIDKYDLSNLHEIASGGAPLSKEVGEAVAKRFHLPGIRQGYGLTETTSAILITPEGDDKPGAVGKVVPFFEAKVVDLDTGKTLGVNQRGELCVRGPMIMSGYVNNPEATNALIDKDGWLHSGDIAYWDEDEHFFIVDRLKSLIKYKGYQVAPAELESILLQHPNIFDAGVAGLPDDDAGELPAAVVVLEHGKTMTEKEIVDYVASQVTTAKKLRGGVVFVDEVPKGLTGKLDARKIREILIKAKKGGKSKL
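Biochemical qHTS of compounds, final roughly 60 µM downward over six points, against 10 nM purified firefly luciferase using Km concentrations of substrates (10 uM D-luciferin, 10 uM ATP) in Tris acetate pH 7.5 buffer; luminescence output.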
ELG1 DNA repair: ELG1-dependent DNA repair inhibition | HEK293T ELG1-luciferase reporter, luminescence, 16 h; DNA damage induced by 5-fluorouridine | Potency, µM (highest dose often 46.1 µM), for inactives: at the highest dose activity change, negative = inhibition, hits mostly inhibitors | 330,000 compounds, 2.3% hits; also: % is scaled to controls: 0 for no effect and ±100 for the full control effect; nearly all actives have a fitted effect of over 55% in size
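In this reporter screen, reduction of luminescence relative to DMSO vehicle indicated activity. Compounds and 5-fluorouridine were added together to 2,000 cells per well, incubated for 16 hr at 37 °C, then developed with ONE-Glo.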
ELG1 genotoxic: genotoxicity induction in ELG1-luciferase HEK293T cells | HEK293T ELG1-luciferase reporter, luminescence, 16 h | 330,000 compounds, 1.3% hits | Potency, µM (titrated, usually from 46 µM), for the others: at the top dose activity change, positive = activation, hits mostly activators; also: % of control where 0% means no effect; nearly all actives have a fitted effect of over 60% in size
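Genotoxic stress is detected as increased luminescence from luciferase-tagged ELG1 in HEK293T cells, measured with ONE-Glo after a 16 hr treatment at 37 °C.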
SMN2 splice up: enhancers of SMN2 splice variant expression. 210,000 compounds, 2.8% hits. HEK293 SMN2-luciferase splicing reporter, luminescence, 30-36 h. Potency, µM (top dose mostly 46.1 µM), for the others: at the highest dose activity change, positive = activation, most hits filed as activators. AID 1458; also: % of control where 0% means no effect; nearly all actives have a fitted effect of over 55% in size
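HEK293 cells carry an SMN2 minigene-luciferase reporter in which exon 7 inclusion puts luciferase in frame. Cells were seeded at 2000 cells/well, attached for 10-12 hours, then exposed to compounds for 30-36 hours at 37C before ONE-Glo luminescence.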
Active calls of the source: *; ? = inconclusive; . = no result shown; [ ] = dose if it differs, or a comment. Calls follow the shape of the dose curve; as a rule, active = well fitted curve in the direction sought with a large enough effect; inconclusive = small, poorly fitted or top-dose-only effect, or another doubt; inactive = no such curve, though single readings can be large; an effect the other way counts as inactive or inconclusive. Potency is read from the fitted curve at half-maximal effect.

SMILES	NPC1 promoter act	Rab9 promoter act	FLuc modulator	ELG1 DNA repair	ELG1 genotoxic	SMN2 splice up
O=C(c1ccc2c(c1)OCCO2)N(Cc1cccnc1)c1nc2c(F)cccc2s1	.	.	17µM*	.	.	.
CN(C(=O)CSc1nc2ccc(NC(=O)COc3ccc(F)cc3)cc2s1)c1ccccc1	.	.	-11%	.	.	.
CCOc1ccc(CNC(=O)Cn2ccc3cc(S(=O)(=O)N4CCCCC4)ccc32)cc1	.	.	-4%	.	.	.
Nc1nn2c(-c3ccccc3)cc(=O)[nH]c2c1N=Nc1ccc(Br)cc1	-1%	2%	21µM*	5%	-13%	-58%
O=C(Nc1nc(-c2ccccc2)cs1)c1ccc2c(=O)n3c(nc2c1)CCCCC3	-15%	-18%	12µM*	3.7µM*	-19%	.
CCOc1ccc(CC(=O)Nc2c(C(=O)c3ccc(F)cc3)oc3ccc(Cl)cc23)cc1OCC	.	.	-2%	.	.	-5%
Cc1ccc(-c2nc(C(Cl)Cl)c3ccccc3n2)cc1	-37%	-41%	13µM*	23µM*	18%	.
Cc1c(C(=O)Nc2cccc(F)c2)oc2c1-c1nn(Cc3c(F)cccc3Cl)cc1CC2	.	.	4%	.	.	.
O=C(O)/C=C/c1cccc(NC(=O)Nc2ccc([N+](=O)[O-])cc2)c1	-5%	5%	7.6µM*	14%	0%	.
COc1ccc(CCCc2nnc(SCC(=O)Nc3ccc(F)cc3)o2)cc1C	.	.	5%	.	.	-10%
CS(=O)(=O)N1CCN(c2nc(-c3ccc(F)cc3)cs2)CC1	11%	14%	11µM*	?	-1%	-25%
CC(=O)N1CCN(C(=O)c2ccco2)CC1	4%	-4%	1%	-11%	-1%	.
COC(=O)c1ccc(CNC(=O)COC(=O)/C=C/c2ccc(O)c(OC)c2)cc1	.	.	.	?	0%	.
CC(=O)Nc1cccc(N=NN2CCCCC2)c1	7%	14%	17µM*	?	9%	0%
Cc1cccc(N2CCN(C(=O)Cn3ncc4c3-c3cc(C)ccc3OC4)CC2C)c1 (configuration not stated)	.	.	-13%	.	.	-20%
COc1ccccc1/C=C/C=N/NC(=O)c1ccccn1	2µM*	1.1µM*	8.5µM*	?	-9%	11µM*
COc1cccc2c1C(=O)c1ccc3ccccc3c1C2=O	18%	?	1.9µM*	?	13µM*	16µM*
Cc1sc2ncnc(SCC(=O)c3ccc4c(c3)OCCO4)c2c1-c1ccccc1	-4%	-2%	1%	10µM*	-7%	-45%
CCN(CC)S(=O)(=O)c1ccc(C)c(NC(=O)/C=C/c2cccs2)c1	0%	-1%	?	16µM*	-4%	-32%
COC(=O)Cn1ncn2c(cc3oc(C)cc32)c1=O	?	2.5µM*	15µM*	?	?	?
Cc1ccsc1/C=C/C(=O)O	-2%	1%	0%	2%	1%	16%
COc1cccc(C(=O)N2CCCCC2CCN2CCCCC2)c1 (configuration not stated)	.	.	0%	.	.	4%
Cc1nnc(SCC2=C(C(=O)O)N3C(=O)C(NC(=O)C(C)n4nc(C(F)(F)F)cc4C)C3SC2)s1 (configuration not stated)	0%	-1%	-5%	0%	-3%	-12%
Cc1ccc2nc(NC(=O)c3ccc(OCC4CCCO4)cc3)sc2c1 (configuration not stated)	?	?	3µM*	?	-6%	-45%
CC(C)c1ccc(C(=O)NN2C(=O)C3CCCCC3C2=O)cc1 (configuration not stated)	3.5µM*	3.2µM*	2.1µM*	?	?	11µM*
SMILES	NPC1 promoter act	Rab9 promoter act	FLuc modulator	ELG1 DNA repair	ELG1 genotoxic	SMN2 splice up
O=C(O)CSCc1cccc2ccccc12	.	.	.	.	.	-6%[9.22 µM]
CCn1c(=O)cc(SCC(=O)Nc2ccc3c(c2)OCO3)c2ccccc21	5%	-4%	-13%	?	16%	18%
CCOc1ccccc1C(=O)Nc1nc2c(s1)CC(C)CC2 (configuration not stated)	.	.	2.7µM*	.	.	.
N#CC1=C(N)NC(SCC(=O)Nc2ccc(Br)cc2)=C(C#N)C12CCCCC2	1%	0%	-3%	23µM*	-19%	-11%
CCc1nn2c(N)c(/C=C3\C=Nc4ccccc43)c(=O)nc2s1	-6%	-3%	-16%	-13%	5%	11%
COc1ccc(S(=O)(=O)c2c(SC)nn(CC(=O)Nc3cccc(C)c3C)c2N)cc1	.	.	-6%	.	.	.
CCCCOc1ccc(S(=O)(=O)NCc2csc(-c3ccc(OC)cc3)n2)cc1	.	.	-13%	.	.	1%
COCCCn1c(=S)[nH]c2sc3c(c2c1=O)CCCS3	19%	11%	11µM*	-3%	-7%	-28%
Cc1cc(=O)n(CC(=O)NC(C)c2ccccc2)c2c1c(C)nn2C (configuration not stated)	.	.	2%	.	.	.
COc1ccc(/C=N/NC(=O)c2cnccn2)cc1O	3%	-3%	12µM*	?	?	13%
Cc1ccc(C)c(NC(=O)Cn2c(=O)oc3cc(S(=O)(=O)NCc4ccccc4)ccc32)c1	.	.	?	.	.	-18%
O=C(/C=C/c1ccccc1Cl)NC1CCS(=O)(=O)C1 (configuration not stated)	-3%	-4%	-2%	6%	5%	.
COc1ccc(NC(=O)c2c(-c3ccccc3Cl)noc2C)c(OC)c1	-1%	3%	-1%	18µM*	-11%	-12%
CCOC(=O)C1CCCN(CC(=O)Nc2c(C(=O)OC)[nH]c3ccc(Cl)cc23)C1 (configuration not stated)	-1%	-2%	3%	21µM*	-18%	25%
O=C(N/N=C/C1CC2C=CC1C2)c1ccccc1O (configuration not stated)	0%	-9%	21µM*	0%	1%	.
CCc1nnc(NC(=O)c2sc3nc4c(cc3c2N)CCCCC4)s1	2.2µM*	1.6µM*	1.7µM*	?	?	8.9µM*
CC1CN(C(=O)c2ccc(COc3ccc4ccccc4c3)o2)CC(C)O1 (configuration not stated)	22%	?	17µM*	?	11%	.
Clc1ccc(OCCCn2ccnc2)c(Br)c1	-5%	-7%	19µM*	?	0%	-11%
Nc1nonc1-c1nc2ccccc2n1CC(=O)N/N=C/c1ccc(-c2cccc(C(=O)O)c2)o1	0%	-3%	27µM*	?	5%	14%
O=C(Nc1ccc(N2CCCCC2)c(Cl)c1)c1ncn[nH]1	?	23%	6µM*	?	?	.
